HEK293 cAMP ctrl = parental HEK293 cAMP activation (counter-screen). Potency, µM (series often up to 57.1 µM), hits mostly activators. AID 938. parental HEK293 CNG cAMP sensor, membrane potential fluorescence. 73,000 compounds, 2.5% hits; also: nearly all actives have a fitted effect of over 55% in size
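Parental HEK 293 cells stably expressing a cAMP-gated CNG channel were loaded with membrane potential dye containing 100 uM RO 20-1724 for 60 min. Compound added for 30 min; depolarization read as fluorescence intensity at 590 nm.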
ERK AVP inh = blocks ERK signaling stimulated by vasopressin; 72,000 compounds, 0.99% hits; Potency, µM (doses to about 57.5 µM), most hits filed as inhibitors; HEK293-V1b, vasopressin-stimulated pERK AlphaScreen; also: nearly all actives have a fitted effect of over 55% in size
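HEK293 cells stably expressing V1b receptor, seeded overnight in 1% FBS, were treated with compounds for 30 min at 37C, then stimulated 5 min with 25 nM vasopressin; phospho-ERK read by AlphaScreen SureFire after lysis.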
CRE Fsk mod = alters forskolin-stimulated CRE reporter signaling in CHO cells. Potency, µM (titrated, usually from 38.2 µM), hits mostly activators. CHO CRE-bla reporter (cAMP response element driving beta-lactamase), forskolin EC10, beta-lactamase ratio. 71,000 compounds, 2.5% hits; active = well fitted activation curve with a large enough effect in the signal ratio, with a control signal flat, not every such curve was filed as active; inconclusive = small, poorly fitted or top-dose-only effect, or effect the other way, or a change in a side signal; the % refers to the signal ratio
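CRE-bla CHO cells stimulated with EC10 NKH 477 (water-soluble forskolin) and compound titrations, 3 h at 37C; beta-lactamase read with CCF4 after 2 h at room temperature. Activity from 460/530 nm emission ratio, AC50 values for positive or negative modulation.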
Tau fil binding = binders of human tau filaments; P10636; Potency, µM (top dose mostly 57.1 µM); AID 596; recombinant tau filaments, thioflavin S fluorescence, 15 h; filaments grown with octadecylsulfate alongside compound; 71,000 compounds, 2% hits;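 also: actives lower thioflavin S fluorescence by blocking filaments or displacing dye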
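Quantitative HTS: thioflavine S signal from ODS-induced tau filaments, excited at 450 nm, emission 510 nm. Conditions: 1 uM tau, 30 uM ODS, 15 h at 37 C, pH 7.4.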
TSHR ag = TSH receptor (human) agonism. P16473. HEK293-CNG-TSHR cells (CNG channel as cAMP sensor), membrane potential dye, cAMP. Potency, µM (top dose mostly 57.1 µM), usual class: activators. 73,000 compounds, 0.48% hits. AID 926; active = well fitted activation curve with a large enough effect in the main read-out, with a control signal flat, not every such curve was filed as active; inconclusive = small, poorly fitted or top-dose-only effect, or a change in a side signal; inactive = no such curve, though single readings can be large or run the other way; reference of the percent scale not stated here;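 also: the control signal comes from parental cells without the receptor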
Target sequence (P16473 whole entry, looked up): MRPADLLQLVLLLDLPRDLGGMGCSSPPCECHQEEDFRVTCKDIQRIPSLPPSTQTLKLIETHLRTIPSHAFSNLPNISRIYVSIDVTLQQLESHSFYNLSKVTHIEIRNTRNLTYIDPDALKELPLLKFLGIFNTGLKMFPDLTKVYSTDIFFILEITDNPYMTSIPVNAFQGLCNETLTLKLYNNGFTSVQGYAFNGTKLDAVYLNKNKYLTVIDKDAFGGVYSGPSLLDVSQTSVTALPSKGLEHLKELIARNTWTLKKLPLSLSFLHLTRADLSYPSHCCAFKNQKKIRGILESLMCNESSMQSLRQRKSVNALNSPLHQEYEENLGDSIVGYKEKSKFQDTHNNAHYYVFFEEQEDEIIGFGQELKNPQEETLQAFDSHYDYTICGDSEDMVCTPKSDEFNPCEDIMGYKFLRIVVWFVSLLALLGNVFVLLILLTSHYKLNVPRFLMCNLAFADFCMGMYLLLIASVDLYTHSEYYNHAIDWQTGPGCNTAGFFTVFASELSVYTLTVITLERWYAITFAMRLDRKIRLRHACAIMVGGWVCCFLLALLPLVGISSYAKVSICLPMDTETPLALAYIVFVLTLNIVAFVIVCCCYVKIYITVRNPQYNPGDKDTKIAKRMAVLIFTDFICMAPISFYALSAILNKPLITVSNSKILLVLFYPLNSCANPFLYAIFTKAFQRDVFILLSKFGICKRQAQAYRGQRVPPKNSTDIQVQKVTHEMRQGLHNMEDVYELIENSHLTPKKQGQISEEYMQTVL
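HEK 293 cells stably expressing TSHR and a cAMP-gated CNG channel; parental CNG-only cells as counterscreen. Cells preloaded 60 min with membrane potential dye plus 100 uM RO 20-1724, then compound 30 min; fluorescence read at 590 nm.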
Of the large screens only hits and unclear results are named; the others gave an inactive call. A selection: hits, their analogues and other compounds. The true share with any hit is near 7.6%. Unless noted, calls follow the shape of the dose curve; as a rule, active = well fitted curve in the direction sought with a large enough effect; inconclusive = small, poorly fitted or top-dose-only effect, or another doubt; inactive = no such curve, though single readings can be large; an effect the other way counts as inactive or inconclusive.

C1CCC(c2nn3c(-c4n[nH]c5c4CCC5)nnc3s2)CC1	HEK293 cAMP ctrl 31.6µM, ERK AVP inh inconclusive, CRE Fsk mod 12.6µM, TSHR ag inconclusive
CCCn1c(=O)c2ccccc2n2c(SCCOc3ccccc3)nnc12	HEK293 cAMP ctrl 10µM, CRE Fsk mod inconclusive, TSHR ag inconclusive
CCN(CC)c1ccc(-c2nn3c(-c4n[nH]c5c4CCC5)nnc3s2)cc1	HEK293 cAMP ctrl 31.6µM, ERK AVP inh inconclusive, CRE Fsk mod inconclusive, TSHR ag inconclusive
COCCn1c(=O)c(-c2ccc(F)c(F)c2)nc2cncnc21	HEK293 cAMP ctrl inconclusive, CRE Fsk mod 16µM, TSHR ag inconclusive
COc1ncc2nc(-c3cc(F)cc(F)c3)c(=O)n(-c3ccccc3)c2n1	CRE Fsk mod inconclusive, Tau fil binding inconclusive
CN1CCN(c2ncc3nc(-c4cn(C)c5ccccc45)c(=O)n(C[C@H]4CCCO4)c3n2)CC1	CRE Fsk mod inconclusive
COc1cccc(-c2cncnc2NCc2cccs2)c1	HEK293 cAMP ctrl inconclusive, ERK AVP inh 10µM, TSHR ag inconclusive
O=c1c(-c2ccccc2)nc2cnc(N3CCOCC3)nc2n1C[C@H]1CCCO1	CRE Fsk mod 2µM
CCCc1nc2oc3c(NCCOCCO)ncnc3c2c2c1COC(C)(C)C2	ERK AVP inh inconclusive, CRE Fsk mod 2µM
O=C1Nc2ccccc2[C@]1(O)Cc1ccccn1	none
CCOC(=O)c1ccc(-n2c(N)c(C(=O)NCc3ccco3)sc2=S)cc1	ERK AVP inh 20µM
COc1ccc(Oc2ncc3nc(-c4cc(F)cc(F)c4)c(=O)n(C4CC4)c3n2)cc1	Tau fil binding 20µM
COCc1cc(=O)n2c(-c3ccc(C)cc3)n[nH]c2n1	Tau fil binding 16µM (no result: ERK AVP inh)
CC(=O)OC[C@H]1O[C@@H](ON=C(C)C)[C@H](OC(C)=O)[C@@H](OC(C)=O)[C@H]1OC(C)=O	none (no result: CRE Fsk mod, Tau fil binding)
CCCC(c1nnnn1C1CCCCC1)N1CCN(c2ncccn2)CC1 (stereo not given)	none
Cc1ccc(-n2nc(C)c3c(-c4cccs4)c(C#N)c(N)nc32)cc1	HEK293 cAMP ctrl inconclusive, CRE Fsk mod inconclusive, TSHR ag inconclusive
Cc1noc(C)c1CSc1nnc2n(-c3ccccc3)c(=O)c3ccccc3n12	none
CCOC(=O)C1=C(C)NC(C)=C(C(=O)OCC)C1c1ccc(OC)cc1	none
CC(C)[C@@H](OCc1ccccc1)[C@H](C)/C=N\O[C@@H](C)c1cn([C@H](CO)Cc2ccccc2)nn1	none (no result: CRE Fsk mod, Tau fil binding)
CC(C)C(=O)N(Cc1cc2ccccc2[nH]c1=O)C(C)C	HEK293 cAMP ctrl inconclusive, TSHR ag inconclusive
OC12CCCCC1C(c1ccc3c(c1)OCO3)N(Cc1cccc(F)c1)CC2 (stereo not given)	HEK293 cAMP ctrl inconclusive, Tau fil binding 15.8µM, TSHR ag inconclusive
COc1ccc(C(=O)N2CCC3(CCN(Cc4ccccc4)CC3)CC2)cc1	HEK293 cAMP ctrl inconclusive, TSHR ag inconclusive
CC(C)=CCC/C(C)=C/CO/N=C1/C[C@@H](O)[C@@H](O)[C@@H]2[C@@H]3C(=O)N([C@@H](C)c4ccccc4)C(=O)[C@H]3CC[C@H]12	none (no result: CRE Fsk mod, Tau fil binding)
COc1cccc(-c2nc(NCc3cccs3)c3ccccc3n2)c1	ERK AVP inh 32µM, CRE Fsk mod inconclusive (no result: TSHR ag)
COc1ccc2c(C=Nc3c(C)n(C)n(-c4ccccc4)c3=O)c(O)n(Cc3ccco3)c(=O)c2c1	CRE Fsk mod 3.16µM
Cc1cc(=O)[nH]c(SCCOc2ccc(OC(C)C)cc2)n1	none
CCCn1c(SCC(=O)Nc2ccc3c(c2)OCCO3)nnc1-c1ccco1	none
c1ccc2c(c1)CCN(c1nc3cc4c(cc3s1)OCO4)C2	none
CC(=O)Nc1cccc(NC(=O)Nc2ccc(C(C)=O)cc2)c1	none
CCOc1cc(C2C(C#N)=C(N)Oc3n[nH]c(-c4ccccc4)c32)ccc1O (stereo not given)	ERK AVP inh 16µM, CRE Fsk mod inconclusive
CC(C)COC(=O)C(C#N)c1nc2ccccc2nc1N1CCN(Cc2ccc3c(c2)OCO3)CC1 (stereo not given)	HEK293 cAMP ctrl inconclusive, Tau fil binding 2µM, TSHR ag inconclusive
O=C(CC1SC2=NCCN2C1=O)Nc1ccc(Cl)cc1 (stereo not given)	CRE Fsk mod inconclusive
O=C1c2ccccc2C(=O)N1Cc1ccco1	none
COCCN(CCOC)c1ncc(Cl)c(C(=O)c2c(C)cc3ccccn23)n1	HEK293 cAMP ctrl 31.6µM, TSHR ag inconclusive
